According to PubChem BioAssay (NCATS):
Several values for one entry are separate records, joined by “and”; a condition that tells them apart may be missing. Identical values can stand only once. Results filed as inconclusive are left out. Where a call stands in place of a potency, no number is given. More than one record can exist for a structure, and the calls need not agree. Activity calls are given as the source filed them. The call rests on the fitted dose curve; in most records, active means well fitted curve in the direction sought with a large enough effect; inconclusive means small, poorly fitted or top-dose-only effect, or another doubt; inactive means no such curve, though single readings can be large; an effect the other way counts as inactive or inconclusive. Peptide text beside a SMILES is read from it.

Tests used:
[1] = target: Voltage-gated inwardly rectifying potassium channel KCNH2 (Homo sapiens) (UniProt Q12809); test: qHTS Assay for Small Molecule Inhibitors of the Human hERG Channel Activity (AID 588834); details: U2OS BacMam hERG, FluxOR thallium flux fluorescence; series mostly up to 46.1 µM;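 further: lower thallium flux fluorescence means stronger hERG block; nearly all actives have a fitted effect of over 50% in size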
Summary of the method: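 Kinetic FDSS fluorescence; U2OS + hERG BacMam (~100 virus particles/cell); FluxOR Tl+ flux; ~10 min cpd; AC50 (Hill).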

[2] = target: Luciferin 4-monooxygenase (Photinus pyralis) (UniProt P08659); test: Biochemical firefly luciferase enzyme assay for NPC (AID 624030); further: nearly all actives have a fitted effect of over 70% in size; details: purified P. pyralis luciferase, luminescence, 5 min; series mostly up to 58.6 µM
Summary of the method: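 Direct inhibition of firefly luciferase enzyme (10 nM final, 50 mM Tris Acetate) assessed by luminescence within 5 minutes. Percent activity scaled between DMSO and PTC124 positive control, with concentration-effect curves classified by fit quality and response.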

[3] = S16 Schwann cell viability assay (CellTiter-Glo assay) (AID 624031); details: S16 rat Schwann cells viability, 24 h; series mostly up to 57.5 µM; further: nearly all actives have a fitted effect of over 70% in size
Summary of the method: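 This viability control uses native rat S16 Schwann cells grown in DMEM plus 10% FBS. After a 24 h compound treatment at 37 °C, CellTiter-Glo luminescence reports ATP content, scaled against DMSO-treated and cell-free wells.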
Potency means the concentration at half of the fitted maximal effect.

Chain of Voltage-gated inwardly rectifying potassium channel KCNH2 (Homo sapiens) (Q12809 whole entry, looked up): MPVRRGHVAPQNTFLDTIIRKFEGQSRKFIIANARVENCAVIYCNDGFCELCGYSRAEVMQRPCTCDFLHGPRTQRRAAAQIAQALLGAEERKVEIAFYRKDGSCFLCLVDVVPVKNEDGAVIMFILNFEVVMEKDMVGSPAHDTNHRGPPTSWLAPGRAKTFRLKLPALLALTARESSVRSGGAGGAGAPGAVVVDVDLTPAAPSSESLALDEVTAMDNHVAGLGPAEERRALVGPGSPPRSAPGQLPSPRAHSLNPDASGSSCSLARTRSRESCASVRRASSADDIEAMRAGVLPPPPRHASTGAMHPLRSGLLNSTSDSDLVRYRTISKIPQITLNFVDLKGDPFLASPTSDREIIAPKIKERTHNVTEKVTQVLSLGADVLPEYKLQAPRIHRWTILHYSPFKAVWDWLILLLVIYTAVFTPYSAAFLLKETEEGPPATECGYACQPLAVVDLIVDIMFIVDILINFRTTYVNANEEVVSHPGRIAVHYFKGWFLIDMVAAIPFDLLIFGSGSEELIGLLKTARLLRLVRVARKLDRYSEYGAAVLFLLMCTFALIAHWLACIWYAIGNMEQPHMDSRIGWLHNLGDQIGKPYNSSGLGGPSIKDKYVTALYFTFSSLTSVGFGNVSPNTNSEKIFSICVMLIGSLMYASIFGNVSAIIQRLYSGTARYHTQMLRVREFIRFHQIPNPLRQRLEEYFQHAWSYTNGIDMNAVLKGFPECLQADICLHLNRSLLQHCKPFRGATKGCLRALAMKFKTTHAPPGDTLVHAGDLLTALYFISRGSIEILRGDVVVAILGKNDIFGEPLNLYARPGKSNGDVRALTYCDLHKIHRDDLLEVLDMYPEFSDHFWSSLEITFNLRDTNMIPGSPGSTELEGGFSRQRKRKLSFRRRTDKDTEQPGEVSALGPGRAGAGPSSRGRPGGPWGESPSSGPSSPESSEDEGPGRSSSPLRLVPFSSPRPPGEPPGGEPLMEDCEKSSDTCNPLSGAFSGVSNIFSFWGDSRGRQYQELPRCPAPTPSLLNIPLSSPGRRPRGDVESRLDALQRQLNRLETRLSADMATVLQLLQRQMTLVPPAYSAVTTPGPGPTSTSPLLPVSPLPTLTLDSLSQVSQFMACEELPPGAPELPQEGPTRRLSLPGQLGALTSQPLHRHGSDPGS
Chain of Luciferin 4-monooxygenase (Photinus pyralis) (P08659 whole entry, looked up): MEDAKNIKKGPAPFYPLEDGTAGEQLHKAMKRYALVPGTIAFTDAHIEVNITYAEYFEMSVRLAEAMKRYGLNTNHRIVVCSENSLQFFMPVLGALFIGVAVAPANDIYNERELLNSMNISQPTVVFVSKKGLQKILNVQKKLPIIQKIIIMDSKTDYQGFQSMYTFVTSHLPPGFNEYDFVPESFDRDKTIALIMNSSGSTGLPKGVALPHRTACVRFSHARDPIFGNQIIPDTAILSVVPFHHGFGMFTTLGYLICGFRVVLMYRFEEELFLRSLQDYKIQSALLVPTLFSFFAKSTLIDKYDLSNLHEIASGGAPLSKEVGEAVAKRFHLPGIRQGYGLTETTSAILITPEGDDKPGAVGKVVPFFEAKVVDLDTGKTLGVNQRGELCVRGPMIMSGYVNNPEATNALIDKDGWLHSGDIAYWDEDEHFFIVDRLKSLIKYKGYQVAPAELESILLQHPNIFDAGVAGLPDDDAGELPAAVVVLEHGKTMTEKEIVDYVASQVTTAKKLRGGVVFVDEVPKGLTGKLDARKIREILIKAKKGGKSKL

| Structure (SMILES) | Potency [1] | Potency [2] | Potency [3] |
| --- | --- | --- | --- |
| CC[N+](C)(C)Cc1ccccc1Br | inactive | inactive | inactive |
| CO[C@H]1C=CO[C@@]2(C)Oc3c(C)c(O)c4c(O)c(c5c(nc6cc(C)ccn65)c4c3C2=O)NC(=O)/C(C)=C\C=C[C@H](C)[C@H](O)[C@@H](C)[C@@H](O)[C@@H](C)[C@H](OC(C)=O)[C@@H]1C | inactive |  |  |
| CCOC(=O)C1=C(C)NC(C)=C(C(=O)OCC)C1c1ccccc1C=CC(=O)OC(C)(C)C | inactive | inactive |  |
| Cc1c(C)c2c(c(C)c1O)CC[C@@](C)(CCC[C@@H](C)CCC[C@@H](C)CCCC(C)C)O2 | inactive | inactive | inactive |
| CC1=C(/C=C/C(C)=C/C=C/C(C)=C/C=C/C=C(C)/C=C/C=C(C)/C=C/C2=C(C)C(=O)CCC2(C)C)C(C)(C)CCC1=O | inactive | inactive | inactive |
| COC(=O)[C@H]1[C@H]2C[C@@H]3c4[nH]c5ccccc5c4CCN3C[C@H]2C[C@@H](OC(=O)c2cc(OC)c(OC)c(OC)c2)[C@@H]1OC | 0.355 µM (active) | inactive | 5.1 µM (active) |
| COC(=O)C1=C(C#N)NC(C)=C(C(=O)OC(C)C)C1c1cccc([N+](=O)[O-])c1 (centres undefined) | inactive | inactive | inactive |
| COc1ccc2c3c1O[C@H]1C[C@@H](O)C=C[C@@]31CCN(C)C2 | inactive | inactive | inactive |
| COc1cc(-c2ccc(-[n+]3nc(-c4ccccc4)nn3-c3ccc([N+](=O)[O-])cc3)c(OC)c2)ccc1-[n+]1nc(-c2ccccc2)nn1-c1ccc([N+](=O)[O-])cc1 | inactive | inactive |  |
| CC(=O)Oc1cc(C)c(OC(C)=O)c2ccccc12 | inactive | inactive |  |
| CC(C)N=c1cc2n(-c3ccc(Cl)cc3)c3ccccc3nc-2cc1Nc1ccc(Cl)cc1 | 7.08 µM (active) | inactive | inactive |
| CCOc1ccc(N=Nc2ccc(N)cc2N)cc1 | inactive | 0.203 µM (active) |  |
| O=S(=O)(O)c1cc(O)c2c(N=Nc3ccc(Nc4ccccc4)c4c(S(=O)(=O)O)cccc34)cc(S(=O)(=O)O)cc2c1 | inactive | 32.2 µM (active) |  |
| CCCCCCCCCCCC[n+]1ccc2ccccc2c1 | 3.16 µM (active) | inactive | 16.1 µM (active) |
| CO[C@H]1C[C@@H]2CC[C@@H](C)[C@@](O)(O2)C(=O)C(=O)N2CCCC[C@H]2C(=O)O[C@H]([C@H](C)C[C@@H]2CC[C@@H](OCCO)[C@H](OC)C2)CC(=O)[C@H](C)/C=C(\C)[C@@H](O)[C@@H](OC)C(=O)[C@H](C)C[C@H](C)/C=C/C=C/C=C/1C | inactive | inactive |  |
| C=CCSSSCC=C | inactive | inactive |  |
| Nc1c(N=Nc2ccc(-c3ccc(N=Nc4cc(S(=O)(=O)O)c5ccccc5c4N)cc3)cc2)cc(S(=O)(=O)O)c2ccccc12 | inactive | 32.2 µM (active) | inactive |
| O=C(Nc1cccc(C(F)(F)F)c1)c1cc(Br)cc(Br)c1O | inactive | 7.21 µM (active) |  |
| CO[C@H](C(=O)[C@@H](O)[C@@H](C)O)C1Cc2cc3cc(O[C@H]4C[C@@H](O[C@H]5C[C@@H](O)[C@H](O)[C@@H](C)O5)[C@@H](O)[C@@H](C)O4)c(C)c(O)c3c(O)c2C(=O)[C@H]1O[C@H]1C[C@@H](O[C@H]2C[C@@H](O[C@H]3C[C@](C)(O)[C@H](O)[C@@H](C)O3)[C@H](O)[C@@H](C)O2)[C@H](O)[C@@H](C)O1 (some centres undefined) | inactive | inactive | inactive |
| CC(C)(C)C(=O)OCOC(=O)[C@@H]1N2C(=O)[C@@H](N=CN3CCCCCC3)[C@H]2SC1(C)C | inactive | inactive | inactive |
| C#CCOc1ccc2c(C)cc(=O)oc2c1 | inactive | inactive | inactive |

| Structure (SMILES) | Potency [1] | Potency [2] | Potency [3] |
| --- | --- | --- | --- |
| C[C@]12CCC(=O)C=C1CC[C@@H]1[C@@H]2[C@@H](O)C[C@@]2(C)[C@H]1CC[C@]2(O)C(=O)COP(=O)(O)O | inactive | inactive | inactive |
| CCN(CC)CCOc1ccc(-c2nc3cc(Cl)ccc3s2)cc1 | 5.01 µM (active) | 6.42 µM (active) |  |
| CCCC(=O)Nc1ncnc2c1ncn2C1OC2COP(=O)(O)OC2C1OC(=O)CCC (centres undefined) | inactive | inactive | inactive |
| O=C(O)c1cc(=O)c2c3nc4ccccc4oc-3cc(=O)c2[nH]1 | inactive |  | 36.1 µM (active) |
| CCCCC(C)(O)C/C=C/[C@H]1[C@H](O)CC(=O)[C@@H]1CCCCCCC(=O)OC (some centres undefined) |  | inactive | inactive |
| CN1Cc2c(N)cccc2C(c2ccccc2)C1 (centres undefined) | inactive and 12.6 µM (active) | inactive | inactive |
| CCCCCCCCCCCCCCCC(=O)OCC(COC(=O)CCCCCCCCCCCCCCC)OC(=O)CCCCCCCCCCCCCCC | inactive | inactive | inactive |
| O=C(Nc1ccc(Br)cc1)c1cc(Br)c(Br)s1 |  | 16.1 µM (active) |  |
| CN(C)CCCN1c2ccccc2C(C)(C)c2ccccc21 |  | inactive | 28.7 µM (active) |
| COC(=O)CCC(=O)CN | inactive | inactive | inactive |
| Cc1cn([C@H]2C[C@H](O)[C@@H](CO)O2)c(=O)[nH]c1=O | inactive | inactive | inactive |
| CC(Cc1ccc(O)c(O)c1)C(C)Cc1ccc(O)c(O)c1 (centres undefined) | inactive |  | inactive |
| COCC(=O)Nc1cc(Sc2ccccc2)ccc1N=C(NC(=O)OC)NC(=O)OC |  | inactive |  |
| Cc1c(C)c2c(c(C)c1O)CC[C@@](C)(CCC[C@H](C)CCC[C@H](C)CCCC(C)C)O2 |  | inactive | inactive |
| CCCCCCCCCCCCCC[n+]1ccc(C)cc1 |  | inactive |  |
| CC1(C)S[C@@H]2[C@H](NC(=O)[C@@H](NC(=O)N3CCNC3=O)c3ccccc3)C(=O)N2[C@H]1C(=O)O |  | inactive | inactive |
| CC1=C(/C=C/C(C)=C/C=C/C(C)=C/C=C/C=C(C)/C=C/C=C(C)/C=C/C2=C(C)CCCC2(C)C)C(C)(C)CCC1 |  | inactive | inactive |
| C#C[C@]1(O)CC[C@H]2[C@@H]3CCC4=CCCC[C@@H]4[C@H]3C(=C)C[C@@]21CC |  | inactive |  |
| Nc1ncnc2c1ncn2[C@@H]1O[C@H](COP(=O)(O)OP(=O)(O)OP(=O)(O)O)[C@@H](O)[C@H]1O | inactive |  | inactive |
| Oc1cc(O)c2c(c1)OC(c1ccc(O)c(O)c1)C(O)C2 (centres undefined) |  | inactive | inactive |
| CC(=O)N[C@@H](CC(=O)O)C(=O)N[C@@H](CCC(=O)O)C(=O)O (Ac-Asp-Glu-OH) | inactive | inactive | inactive |

| Structure (SMILES) | Potency [1] | Potency [2] | Potency [3] |
| --- | --- | --- | --- |
| C[C@@H]1CCC2[C@@H](C)[C@@H](O)O[C@@H]3O[C@@]4(C)CC[C@@H]1[C@@]23OO4 (some centres undefined) | inactive | inactive | inactive |
| CCN(CC)Cc1cc(Nc2ccnc3cc(Cl)ccc23)ccc1O |  | inactive | inactive |
| Cc1ccccc1OCC(O)CNCCOc1ccc(C(N)=O)cc1 (centres undefined) |  | inactive |  |
| O=C(COc1ccc(Cl)cc1)OCCNC12CC3CC(CC(C3)C1)C2 |  | inactive | inactive |
| CCC(=O)NCCC1CCc2ccc3c(c21)CCO3 (centres undefined) |  | inactive | inactive |
| CC(C(=O)O)c1ccc(N2Cc3ccccc3C2=O)cc1 (centres undefined) | inactive | 0.181 µM (active) | inactive |
| CCNC(=O)[C@@H]1CCCN1C(=O)[C@H](CCCN=C(N)N)NC(=O)[C@H](CC(C)C)NC(=O)[C@@H](Cc1c[nH]c2ccccc12)NC(=O)[C@H](Cc1ccc(O)cc1)NC(=O)[C@H](CO)NC(=O)[C@H](Cc1c[nH]c2ccccc12)NC(=O)[C@H](Cc1cnc[nH]1)NC(=O)[C@@H]1CCC(=O)N1 | 2.51 µM (active) | inactive | 6.42 µM (active) |
| CCCC(=O)O[C@]1(C(=O)CCl)[C@H](C)C[C@@H]2[C@H]3CCC4=CC(=O)C=C[C@]4(C)[C@@]3(F)C(=O)C[C@@]21C |  | inactive | inactive |
| CC(=O)Oc1c(C)cc(OCC(O)CNC(C)C)c(C)c1C (centres undefined) | inactive | inactive | inactive |
| COC(F)(F)C(Cl)Cl | inactive | inactive | inactive |
| Cc1cc(C(=O)NNCc2ccccc2)no1 | inactive | inactive | inactive |
| O=C1CSC2(CCN(CCCN3c4ccccc4Sc4ccc(Cl)cc43)CC2)N1 | 7.08 µM (active) | inactive | 32.2 µM (active) |
| CCCCCCCCCCCCCCCCCCOP(=O)([O-])OC1CC[N+](C)(C)CC1 |  | inactive |  |
| OC[C@H]1O[C@@H](n2cnc3c2NC=NC[C@H]3O)C[C@@H]1O |  | inactive |  |
| Clc1cc(Cl)c(OCC#CI)cc1Cl |  |  | 25.6 µM (active) |
| COC(C(=O)C(O)C(C)O)C1Cc2cc3cc(OC4CC(OC5CC(O)C(O)C(C)O5)C(O)C(C)O4)c(C)c(O)c3c(O)c2C(=O)C1OC1CC(OC2CC(OC3CC(C)(O)C(O)C(C)O3)C(O)C(C)O2)C(O)C(C)O1 (centres undefined) |  |  | inactive |
| CN1C(=O)CN2CCc3ccccc3C2c2cc(Cl)ccc21 (centres undefined) |  | inactive | inactive |
| CC(NNC(=O)c1ccccc1)c1ccccc1 (centres undefined) | inactive |  | inactive |
| NC1C2CN(c3nc4c(cc3F)c(=O)c(C(=O)O)cn4-c3ccc(F)cc3F)CC12 (centres undefined) | inactive | inactive | inactive |
